Rows were chosen to be rich in hits. Some 12% of all compounds tested hit in one or more screens of this group.
BAZ2B block: BAZ2B (human) inhibition. AlphaScreen BAZ2B-H3K14Ac peptide displacement. Potency, µM (highest dose often 114 µM), for the others: at the top dose activity change, negative = inhibition, hits mostly inhibitors. 360,000 tested, 4.4% active. AID 504333; further: on the % scale 0 is the no-effect control and ±100 the full control effect; nearly all actives have a fitted effect of over 60% in size
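Multi-concentration screen (max 110 uM) measuring displacement of acetylated histone H3 peptide from BAZ2B by AlphaScreen, using 50 nM protein, 50 nM peptide and 10 ug/mL streptavidin donor plus Ni-chelate acceptor beads.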
HP1b binding inh: blocks HP1-beta chromodomain binding to methylated histone tails | Potency, µM (highest dose often 114 µM), for inactives: top-dose activity change, negative = inhibition, hits mostly inhibitors | AlphaScreen HP1-beta / biotin-H3K9me3 peptide binding | 390,000 tested, 0.56% active; further: nearly all actives have a fitted effect of over 70% in size
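AlphaScreen: HP1-beta (50 nM) preformed 30 min with biotin-H3(1-18)K9me3 peptide (50 nM) in PBS pH 7.4, 0.01% Tween-20. Compound added for 30 min at RT, then streptavidin donor/nickel chelate acceptor beads (10 ug/mL) for 30 min.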
JMJD2A Tudor inh: inhibitors of human JMJD2A Tudor domain. AlphaScreen JMJD2A-Tudor / H3K4me3 peptide binding. Potency, µM (titrated, usually from 114 µM), for inactives: top-dose activity change, negative = inhibition, most hits filed as inhibitors. 390,000 tested, 4.4% active; further: on the % scale 0 is the no-effect control and ±100 the full control effect; nearly all actives have a fitted effect of over 50% in size
Target sequence (O75164 whole entry, looked up, the tested form may be a part): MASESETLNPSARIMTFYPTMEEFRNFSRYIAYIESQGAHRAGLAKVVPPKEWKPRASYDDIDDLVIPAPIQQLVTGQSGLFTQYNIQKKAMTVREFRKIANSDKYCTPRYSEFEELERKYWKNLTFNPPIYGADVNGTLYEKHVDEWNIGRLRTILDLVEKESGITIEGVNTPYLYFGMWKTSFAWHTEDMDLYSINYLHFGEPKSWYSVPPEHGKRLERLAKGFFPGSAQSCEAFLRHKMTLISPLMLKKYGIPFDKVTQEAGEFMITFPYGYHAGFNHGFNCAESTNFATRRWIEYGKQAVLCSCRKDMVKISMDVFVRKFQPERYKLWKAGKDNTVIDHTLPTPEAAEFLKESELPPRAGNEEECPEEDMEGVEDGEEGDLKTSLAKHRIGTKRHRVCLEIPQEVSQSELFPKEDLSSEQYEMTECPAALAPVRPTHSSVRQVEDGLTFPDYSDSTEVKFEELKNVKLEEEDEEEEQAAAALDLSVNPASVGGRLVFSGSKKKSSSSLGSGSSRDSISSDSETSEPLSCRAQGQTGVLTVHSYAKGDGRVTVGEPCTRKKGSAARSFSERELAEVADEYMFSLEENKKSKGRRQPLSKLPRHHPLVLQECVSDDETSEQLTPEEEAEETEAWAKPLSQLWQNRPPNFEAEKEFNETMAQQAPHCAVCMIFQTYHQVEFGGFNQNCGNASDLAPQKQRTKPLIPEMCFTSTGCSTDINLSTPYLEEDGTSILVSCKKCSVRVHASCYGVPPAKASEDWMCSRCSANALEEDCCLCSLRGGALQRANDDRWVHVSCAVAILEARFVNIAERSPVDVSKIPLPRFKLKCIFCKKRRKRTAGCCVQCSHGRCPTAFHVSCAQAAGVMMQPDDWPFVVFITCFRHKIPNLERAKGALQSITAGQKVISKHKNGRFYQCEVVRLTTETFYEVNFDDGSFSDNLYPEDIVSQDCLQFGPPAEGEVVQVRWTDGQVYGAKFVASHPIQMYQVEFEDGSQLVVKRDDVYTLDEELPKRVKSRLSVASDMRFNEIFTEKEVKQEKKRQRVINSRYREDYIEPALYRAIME
G9a inh: blocks human histone lysine methyltransferase G9a | 350,000 tested, 8.8% active | AID 504332 | Potency, µM (highest dose often 102 µM), inactives show at the highest dose activity, negative = inhibition, most hits filed as inhibitors | G9a H3K9 monomethylation, AlphaScreen, 2 h; further: on the % scale 0 is the no-effect control and ±100 the full control effect; nearly all actives have a fitted effect of over 75% in size
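Chemiluminescent proximity detection of H3K9 monomethylation, read after 10 min bead incubation in the dark. Reaction: 20 nM G9a, 500 nM biotin-H3K9 peptide, 20 uM SAM cofactor, 2 h, room temperature, following 15 min enzyme-compound preincubation.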
Sfp inh: Sfp phosphopantetheinyl transferase inhibition | Q9F4F7 | Biochemical Sfp PPTase activity, qHTS | Potency, µM, without a hit: largest response in the series, negative = inhibition, most hits filed as inhibitors | 310,000 tested, 3.5% active;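 further: the enzyme is Sfp with the accession as filed and its product quenches rhodamine fluorescence; 0% = enzyme reaction without inhibitor and -100% = no enzyme wells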
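Compounds were incubated with enzyme (final 15 nM) for 15 min at room temperature before substrate addition started the reaction. Fluorescence at 525 nm excitation, 598 nm emission was recorded immediately and after 30 minutes.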
The depositor's hits bear a star; u = inconclusive; x = no result given; ! = not confirmed by another sample; [ ] = another dose, or the depositor's remark. The call rests on the fitted dose curve; in most records, active means well fitted curve in the direction sought with a large enough effect; inconclusive means small, poorly fitted or top-dose-only effect, or another doubt; inactive means no such curve, though single readings can be large; an effect the other way counts as inactive or inconclusive. Potency means the concentration at half of the fitted maximal effect.

SMILES	BAZ2B block	HP1b binding inh	JMJD2A Tudor inh	G9a inh	Sfp inh
CCN1CCN(c2cc(C)c3cc(NC(=S)N4CC(C)CC(C)C4)ccc3n2)CC1 (centres undefined)	u	1%	-35%	35µM*	0%
Cc1cc(C(=O)O)ccc1-c1ccc(/C=C2\NC(=O)N(Cc3ccc(F)cc3)C2=O)o1	40µM*	11%[57 µM]	u	28µM*	u
O=C(O)c1ccc(NC2=C(n3nnc4ccccc43)C(=O)c3ccccc3C2=O)cc1	-21%	33%	-10%	u	7%
O=C(OCCCN1CCOCC1)c1ccc(O)c(O)c1	-29%	22%	32µM*	13µM*	u
COc1ccccc1NC(=S)N(CCCN1CCOCC1)Cc1cn(C)c2ccccc12	u	-7%	u	u	-6%
Cn1nc(-c2ccc(Cl)cc2)cc1NC(=O)CC(C)(C)CC(=O)O	-8%	20%	-7%	3%	16%
CCOC(=O)C1=C(N)n2c(s/c(=C/c3ccco3)c2=O)=C(C(=O)OC)C1c1ccco1 (centres undefined)	u	u	56µM*	u	16µM*
O=C(Nc1nnc(S(=O)(=O)N2CCCC2)s1)c1ccccc1Cl	5µM*!	37%	u	u	13%
CCOc1ccc(-n2cc(-c3ccccc3)c3c(=O)[nH]cnc32)cc1	u	u	u	45µM*	-9%
COCCNC(=O)C1CCC(=O)N(c2ccc(OC)cc2)C1c1ccc(OC)c(OC)c1 (centres undefined)	-5%	16%	-3%	-10%	15%
CCCCCC(=O)N=Nc1c(O)[nH]c2ccc([N+](=O)[O-])cc12	u	3%	u	16%[59 µM]	6%
COc1ccccc1N1CCN(C(=O)c2ccc3[nH]c(C)c(C)c3c2)CC1	u	-23%[57 µM]	u	40µM*	-4%
Cc1ccc(Sc2ccc(/C=N/O)cc2[N+](=O)[O-])cc1	u	-45%	45µM*	u	-12%
O=C(O)CC1c2ccccc2S(=O)(=O)N1Cc1ccccc1 (centres undefined)	13%	34%	-11%	9%[59 µM]	16%
OC(COc1ccc(Br)cc1)CN1CCC(Cc2ccccc2)CC1 (centres undefined)	-24%	37%	-8%	79µM*	6%
COCCN(Cc1nc2ccccc2c(=O)[nH]1)C(=O)c1cccc(S(=O)(=O)N2CCCC2)c1	7%	32%	-9%	19%[12.7 µM]	x
CC(=O)C1=C(O)C(=O)N(Cc2ccco2)C1c1ccc(F)cc1 (centres undefined)	-15%	25%	-19%	u	45µM*
O=C(NCc1ccco1)c1cc(-c2ccccn2)nc2ccccc12	-3%	14%	-23%	79µM*	-9%
CC1(C)Cc2c(c(N3CCOCC3)nc3snc(N)c23)CO1	7%	7%	-8%	12%	-2%
COc1ccc(NC(C)=O)cc1NC(=O)C1CCCN1C(=O)c1cccs1 (centres undefined)	10%	35%	-6%	-30%	x
Cc1ccc(-n2ncc(C(=O)NCCN3CCOCC3)c2C2CCN(C(=O)OC(C)(C)C)CC2)c(C)c1	5%[57.1 µM]	25%	-9%	-3%[59 µM]	x
C/C(=N\NC(=O)c1sccc1C)c1cccnc1	-15%	33%	-5%	16%	15%
CCOC(=O)N1CCN(S(=O)(=O)c2ccc(C(=O)N(CCN(CC)CC)c3nc4c(C)cccc4s3)cc2)CC1	u	-11%	u	50µM*	-3%
Cc1nn(CC(=O)NCc2cccc(F)c2)c(=O)c2cccn12	-13%	u	56µM*	x	2%
O=C(Nc1ccccc1)c1nc2ccccc2s1	36%	54%	11%	-3%[59 µM]	4%
SMILES	BAZ2B block	HP1b binding inh	JMJD2A Tudor inh	G9a inh	Sfp inh
Cc1ccc(N/C=C/C(=O)c2ccco2)c(O)c1	-7%	40%	-20%	-13%	-11%
COc1ccc(-c2cc(C(=O)N3CCN(c4ncccn4)CC3)c3ccccc3n2)cc1OC	-4%	48%	-12%	u	x
O=C(CCNc1n[nH]c(=O)[nH]c1=O)N1CCCCC1	4%	18%	-19%	20%[59 µM]	22%
CC(=O)/C=C/n1c(=S)oc2ccccc21	1%	61%	-1%	u	0%
COC(=O)C1=C(C)N(Cc2ccccc2)C(=NCCc2cccnc2)N[C@H]1c1ccccc1	56µM*	5%	u	32µM*!	2%
Cc1ccccc1OCC(=O)NNC(=S)NC(=O)c1ccco1	9%	-8%	u	u	-4%
Cc1cc([N+](=O)[O-])c2c(c1C)C1C=CCC1C(c1ccccn1)N2 (centres undefined)	x	x	x	28µM*	u
Cc1ccc(S(=O)(=O)N2CCC(C(=O)NCC3CCCCC3)CC2)cc1	-1%	1%	-9%	-11%	24%
CCOc1ccccc1NC(=O)c1c(NC(=O)Cc2ccc(OC)cc2)sc2c1CCC2	3%	33%	-4%	3%[59 µM]	x
CC1CCc2c(sc(NC(=O)c3cccn3C)c2C(N)=O)C1 (centres undefined)	x	9%[57 µM]	-36%	x	x
COC(=O)c1[nH]c2ccccc2c1NC(=O)CN1CC(C)OC(C)C1 (centres undefined)	1%	26%	6%	u	2%
Cc1cc(O)c(C(C)C)cc1C1(c2cc(C(C)C)c(O)cc2C)OC(=O)c2ccccc21	u	19%	-30%	9%[12.7 µM]	35%
CCOC(=O)CC(NCc1ccc(OC)c(OCC)c1)c1ccc(C)cc1 (centres undefined)	-15%	4%	56µM*	-14%[12.7 µM]	1%
CC(/C=C/c1ccccc1)=N\Nc1nc2c(c(=O)[nH]c(=O)n2C)n1CCO	-14%	35%	-5%	u	40µM*
CCC(=O)NC(c1ccccc1OC)c1ccc2cccnc2c1O (centres undefined)	25µM*	19%	56µM*	0%[59 µM]	19%
COc1cc(OC)cc(C(=O)Oc2c(Sc3ccccc3)c(C)nn2C(C)(C)C)c1	-1%	47%	25%	27%[59 µM]	x
CCOC(=O)C1=C(O)/C(=C\c2ccc(CNC(=O)C(=O)Nc3ccccc3)o2)N=C1C	56µM*	1%	u	u	32µM*
CCN(c1ccc(NC(=O)COC(=O)c2cc3ccccc3oc2=O)cc1)C(C)C	32µM*	u	28µM*	22µM*	4%
CC1CC(C)CN(CC(O)COCCOc2ccc(Br)cc2)C1 (centres undefined)	17%	17%	-11%	15%[59 µM]	-10%
CN1CCN(C(=O)c2ccc3c(=O)n(-c4ccc(F)cc4)c(=S)[nH]c3c2)CC1	-19%	43%	10µM*	u	-27%
CCOC(=O)C1=C(N)n2c(s/c(=C\c3cccnc3)c2=O)=C(C#N)C1c1cccnc1 (centres undefined)	x	53%	-20%[11.4 µM]	x	x
O=C(Cn1cncn1)N/N=C/c1ccncc1	-9%	27%	-13%	22%	5%
CCOC(=O)Cn1c(=O)oc2cc(S(=O)(=O)N3CCN(c4cccc(C)c4)C(C)C3)ccc21 (centres undefined)	-20%	16%	-22%	-10%[59 µM]	x
O=C(N/N=C/c1c[nH]c2ccccc12)c1ccccc1	-15%	36%	3%	24%	5%
Cc1nc2ccccc2c(=O)n1NC(=O)COc1ccccc1	-22%	4%	-17%	-43%[12.7 µM]	2%
CCN(CC)S(=O)(=O)c1cccc(C(=O)OCC(=O)C23CC4CC(CC(C4)C2)C3)c1	-3%	28%	-4%	u	11%
O=C(O)c1cc(=O)cc(C(=O)O)[nH]1	-38%	44%	-10%	1.7µM*!	40µM*
Cc1ncoc1C(=O)N1CCCC(C(=O)c2ccc(C(F)(F)F)cc2)C1 (centres undefined)	-22%	-31%	-24%	25µM*	19%

From PubChem
